Screens as filed in PubChem BioAssay.
Dyrk1A ADPGlo: inhibitors of rat Dyrk1A kinase; Q63470; ADP-Glo luminescence, NFATc1 peptide; actives 0.43% (n = 310,000); inhibition, % at 12.5 µM; in the data active means inhibition above about 50%
dFosB activator: activators of mouse delta FosB homodimer | P13346 | purified delta FosB, TAMRA-CDK5 oligo fluorescence polarization; percent of positive-control signal above neutral wells | activation, % at 25 µM | actives 0.99% (n = 340,000) | AID 493131;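 active means mean activation above about 17%, with every replicate also reaching it, limit read from the data, passing the limit was not always enough; inconclusive means only one of the two conditions met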
Rtt109 HAT inh: C. albicans Rtt109 histone acetyltransferase inhibition | actives 0.16% (n = 330,000) | purified Rtt109/Vps75, ThioGlo CoA-SH fluorescence, 4 h | inhibition, % at 34.9 µM | Q5AAJ8;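 active means inhibition of at least 50% in every replicate; inconclusive means best replicate reaches 50% inhibition but some replicates fall short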
CDK5 inh: CDK5/p35 (human) kinase inhibition | Q00535+Q15078 | Recombinant CDK5/p35, ADP-Glo luminescence, 60 min | inhibition, % at 10 µM | actives 0.01% (n = 330,000);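 active means highest replicate inhibition of at least 50% and at least 75% of replicates reaching 50%; inconclusive means only one of the two criteria met; inactive means both criteria failed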
Target sequence (Q00535 whole entry, looked up): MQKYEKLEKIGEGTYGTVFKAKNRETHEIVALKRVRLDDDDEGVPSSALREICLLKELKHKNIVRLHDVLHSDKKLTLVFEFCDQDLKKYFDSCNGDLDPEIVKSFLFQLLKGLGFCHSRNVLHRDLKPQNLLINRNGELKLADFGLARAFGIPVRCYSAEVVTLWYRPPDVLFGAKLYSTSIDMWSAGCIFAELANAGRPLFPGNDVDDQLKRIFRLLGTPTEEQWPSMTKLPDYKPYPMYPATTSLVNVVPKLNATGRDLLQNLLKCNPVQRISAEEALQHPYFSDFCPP
Target sequence (Q15078 whole entry, looked up): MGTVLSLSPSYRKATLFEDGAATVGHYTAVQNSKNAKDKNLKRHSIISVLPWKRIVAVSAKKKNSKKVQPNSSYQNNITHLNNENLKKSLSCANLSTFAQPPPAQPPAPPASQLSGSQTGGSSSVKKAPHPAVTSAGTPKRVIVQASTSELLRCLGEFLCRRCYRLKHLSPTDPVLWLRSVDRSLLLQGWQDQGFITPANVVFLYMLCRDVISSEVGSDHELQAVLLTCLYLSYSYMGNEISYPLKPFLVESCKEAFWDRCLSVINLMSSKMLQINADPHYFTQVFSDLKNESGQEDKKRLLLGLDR
esBAF inh: SWI/SNF esBAF complex inhibition | reporter increase, % at 12.5 µM | mouse ES cells, Bmi1-luciferase knock-in reporter, 24 h; 100% = twice the neutral-well signal | actives 2% (n = 350,000); in the data active means activation above about 40%; inconclusive means no clear call, values can overlap the other calls;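 further: a rise in the Bmi1 reporter signal indicates esBAF inhibition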
SMARCA2 act: SMARCA2 function activation, primary screen. MG213 cells, MMTV-luciferase reporter, dexamethasone, overnight. activation, % at 9.1 µM. actives 1% (n = 370,000). AID 652017; in the data active means activation above about 7.8%
Numbers stand for hits; . = inactive; ? = inconclusive; / = no result given. A selection: hits, their analogues and other compounds. The true share with any hit is near 3.2%.

SMILES	Dyrk1A ADPGlo	dFosB activator	Rtt109 HAT inh	CDK5 inh	esBAF inh	SMARCA2 act
O=C(Nc1ccccc1F)c1ccc2sc([C@H]3C[C@H](O)[C@@H](CO)O3)nc2c1	/	/	/	/	55.4	.
C[C@@H]1CN([C@H](C)CO)S(=O)(=O)c2ccc(-c3ccc(F)cc3)cc2O[C@@H]1CN(C)CC1CC1	/	/	/	/	.	/
Cc1noc(C)c1NC(=O)Nc1cccc2c1O[C@@H](CN(C)S(=O)(=O)c1cccs1)[C@@H](C)CN([C@@H](C)CO)C2=O	/	/	/	/	.	/
O=C(N/N=C/c1ccncc1)c1cccc(NC(=O)c2ccccc2Cl)c1	.	.	.	.	/	.
Cc1c(Cl)c([N+](=O)[O-])nn1CC(=O)NCc1ccc(Cl)cc1	.	.	.	.	.	.
COc1ccc(Cl)cc1-c1cc(C(=O)Nc2ccccc2)[nH]n1	/	/	/	/	.	.
C[C@H](CO)N1C[C@H](C)[C@@H](CN(C)CC2CC2)Oc2ccc(NC(=O)Cc3cn(C)c4ccccc34)cc2CC1=O	/	/	/	/	.	/
CC(C)NC(=O)N(C)C[C@H]1Oc2c(NC(=O)Nc3ccccc3)cccc2C(=O)N([C@@H](C)CO)C[C@H]1C	/	/	/	/	.	/
C[C@H](CO)N1C[C@H](C)[C@H](CN(C)C)Oc2cc(-c3cccnc3)ccc2S1(=O)=O	/	/	/	/	.	/
O=C(NC(=S)Nc1ccc2nc[nH]c2c1)c1ccccc1	.	.	.	.	55.4	.
CNc1nc(-c2ccc3c(c2)CCN3C(=O)c2ccc(F)cc2)cs1	.	.	.	.	52	.
CN(C)CCOC(=O)c1ccc2[nH]c3c(c2c1)CSCC3	.	28	.	.	/	.
Cc1cccc(-n2ncc3c(N4CC(C)CC(C)C4)ncnc32)c1 (stereo unspecified)	.	.	.	.	62	.
COc1cccc(NC(=O)C(=O)NCc2ccncc2)c1	.	.	/	.	52	.
Cc1cccc(C(=O)N2CCc3cc(-c4csc(NC(=O)CN5CCCC5)n4)ccc32)c1	.	37	.	.	.	.
O=C(Nc1ccc(Br)c(C(F)(F)F)c1)c1ccccc1	.	.	.	.	/	.
CO/N=C/C(=N\Nc1ccc(OC)cc1)C(=O)c1ccc(F)cc1	.	.	.	.	.	.
CC1(C)CC(=O)C=C(c2ccc(Oc3ccccc3)cc2)C1	.	.	.	.	68	.
CCOc1cc(C2Nc3ccccc3C(=O)N2c2ccccc2)ccc1O (stereo unspecified)	.	.	.	.	45	.
COc1cc2ccccc2cc1C(=O)Nc1ccc(O)cc1	.	.	.	.	?	.
COc1ccc(C(=O)Nc2cc(Cl)ccc2OC(=O)c2ccc(OC)cc2)cc1	.	.	.	.	69	/
O=C(CCN1CCN(C(c2ccccc2)c2ccccc2)CC1)N/N=C/c1ccc(O)cc1O	.	37	.	.	/	.
Cc1noc(C)c1COC(=O)c1ccc(-c2nc3ccccc3s2)s1	.	.	.	.	65	.
O=C(NC(=S)Nc1ccc2ncccc2c1)c1ccccc1	.	.	.	.	67.2	.
O=C(Nc1ccccc1O)c1ccc(Cl)cc1	.	.	.	.	.	.
SMILES	Dyrk1A ADPGlo	dFosB activator	Rtt109 HAT inh	CDK5 inh	esBAF inh	SMARCA2 act
COc1ccc(OCc2cc(C(=O)N3CCN(C4CCCC4)CC3)no2)c(Cl)c1	.	.	.	.	?	.
CCOc1cccc(-c2cnc3cccnn23)c1	/	/	/	/	61.3	.
CCN(CC)c1ccc2cc(-c3nnc(-c4ccncc4)o3)c(=O)oc2c1	.	.	.	.	44	.
O=C(N/N=C\c1ccc(Cl)s1)c1cccs1	.	.	.	.	72	.
Cc1noc(C)c1C(=O)Nc1nc2ccc(F)cc2s1	.	.	.	.	52	.
Cc1ccc(SCc2cn3cccnc3n2)cc1	.	.	.	.	46.0	.
CO[C@H]1CN(C)C(=O)c2cc(NC(=O)Nc3cccc(F)c3)ccc2OC[C@H](C)N(C(=O)C2CC2)C[C@@H]1C	/	/	/	/	.	/
CSc1nnc2sc3cc(C)ccc3n12	/	/	/	/	.	.
NC(=O)CSc1nc(N)c2c3c(sc2n1)CCCCC3	.	.	.	.	55	.
CCc1ccc(C(=O)CCC2CCCCC2=O)cc1 (stereo unspecified)	.	.	.	.	.	/
CC1CCN(C(=O)c2cc3ccccc3o2)CC1	.	.	.	.	57	.
COc1ccc(NC(=O)N(C)C[C@@H]2OCCCC[C@H](C)Oc3ccc(NC(=O)Nc4c(C)noc4C)cc3C(=O)N([C@H](C)CO)C[C@@H]2C)cc1	/	/	/	/	.	/
Cc1cccc(-c2noc(Cc3ccccc3)n2)c1	.	.	/	.	103	.
CCCNC(=O)N(C)C[C@@H]1Oc2cc(-c3ccc(C)cc3)ccc2S(=O)(=O)N([C@H](C)CO)C[C@@H]1C	/	/	/	/	.	/
CNC[C@H]1Oc2ccc(NS(=O)(=O)c3ccc(F)cc3)cc2CC(=O)N([C@@H](C)CO)C[C@H]1C	/	/	/	/	.	/
CCNC(=O)C[C@H]1CC[C@H]2[C@@H](COc3ccc(NC(=O)Cc4cccs4)cc3C(=O)N2C)O1	/	/	/	/	.	/
O=C(CCc1nnc(-c2ccccc2)o1)NC1CCCCC1	.	.	.	.	48	.
COc1ccc(NC(=O)C23CCC(C)(C(=O)O2)C3(C)C)cc1 (stereo unspecified)	.	.	.	.	.	.
Cc1cc(/C=C2\NC(=S)N(C)C2=O)ccc1N1CCCC1	.	.	.	.	65	.
CCOC(=O)c1cnc2ccc(C)cc2c1Sc1ccccc1	.	.	.	.	54	.
COc1ccc(-n2cnc3scc(-c4ccc(OC)c(OC)c4)c3c2=O)cc1	.	.	62	.	.	.
C[C@@H]1CCCCO[C@H](CN(C)S(C)(=O)=O)[C@H](C)CN([C@@H](C)CO)C(=O)c2cc(NS(C)(=O)=O)ccc2O1	/	/	/	/	.	/
CCOC(=O)c1c(C)[nH]c(NC(=O)NNC(=O)c2ccccc2Cl)c1C	.	.	.	.	.	.
C[C@H]1CN([C@@H](C)CO)C(=O)c2cccc(NS(=O)(=O)c3ccccc3)c2O[C@H]1CN(C)Cc1ccccc1	/	/	/	/	.	/
O=C1c2ccccc2-c2nc3ccccc3cc21	.	.	.	.	.	.
SMILES	Dyrk1A ADPGlo	dFosB activator	Rtt109 HAT inh	CDK5 inh	esBAF inh	SMARCA2 act
C[C@H](CO)N1C[C@H](C)[C@H](CN(C)C)Oc2ccc(NC(=O)Cc3cn(C)c4ccccc34)cc2C1=O	/	/	/	/	.	/
Fc1ccccc1/C=N/Nc1ccc(Cl)nn1	.	.	.	.	55	.
CC(=O)c1cccc(OCc2cc(C(=O)N3C[C@@H](C)O[C@@H](C)C3)no2)c1	.	.	.	.	64.9	.
Cc1ccc(S(=O)(=O)N[C@@H]2CC[C@@H](CCn3cc(C(C)C)nn3)O[C@@H]2CO)cc1	/	/	/	/	.	/
CN(CC(=O)Nc1ccc(F)c(F)c1F)C(=O)c1cc(-c2ccncc2)nc2ccccc12	.	.	.	.	/	.
COc1ccc(C)cc1Nc1nc(-c2c[nH]c3ccccc23)cs1	.	27	/	.	/	.
CN(Cc1nccs1)C(=O)c1cc(COc2cccc3cnccc23)on1	.	.	.	.	.	.
CCCc1cc(C(=O)Nc2ccc(F)c(Cl)c2)no1	.	.	.	.	.	.
